# Experimental data published in the supplement of paper PMC8728848.
# About 410 targets per protein were measured; listed, in parts, are those with the strongest signals and a random draw of the rest.
# Tests used:
# Assay in all cases: glycan array binding signal (z-score within array); higher = stronger binding
# Conditions in all cases: glycan notation: IUPAC condensed, linker removed
# [1] = target: Fuc(a1-2)Gal(b1-3)GlcNAc(b1-2)Man(a1-3)[Fuc(a1-2)Gal(b1-3)GlcNAc(b1-2)Man(a1-6)]Man(b1-4)GlcNAc(b1-4)GlcNAc
# Method in brief: (§1)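 The binding signal is a Z-score computed within each array. Data were drawn from 3228 arrays in the Consortium for Functional Glycomics database, restricted to those with a known protein sequence. Scores were averaged over arrays of the same protein sequence at different concentrations or buffers, and over linkers, and negative values can be taken as non-binding.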
# [2] = target: Fuc(a1-2)Gal(b1-4)[Fuc(a1-3)]GlcNAc
# Method in brief: as §1
# [3] = target: Fuc(a1-2)[Gal(a1-3)]Gal(b1-3)GalNAc
# Method in brief: as §1
# [4] = target: Fuc(a1-2)[Gal(a1-3)]Gal(b1-3)GlcNAc(b1-2)Man(a1-3)[Fuc(a1-2)[Gal(a1-3)]Gal(b1-3)GlcNAc(b1-2)Man(a1-6)]Man(b1-4)GlcNAc(b1-4)GlcNAc
# Method in brief: as §1
# [5] = target: Fuc(a1-2)[Gal(a1-3)]Gal(b1-4)GlcNAc(b1-3)GalNAc
# Method in brief: as §1
# [6] = target: Fuc(a1-2)[GalNAc(a1-3)]Gal(b1-3)GlcNAc(b1-2)Man(a1-3)[Fuc(a1-2)[GalNAc(a1-3)]Gal(b1-3)GlcNAc(b1-2)Man(a1-6)]Man(b1-4)GlcNAc(b1-4)GlcNAc
# Method in brief: as §1
# [7] = target: Fuc(a1-2)[GalNAc(a1-3)]Gal(b1-4)GlcNAc(b1-3)GalNAc
# Method in brief: as §1
# [8] = target: Fuc(a1-3)[Gal(b1-4)]GlcNAc6S
# Method in brief: as §1
# Fuc(b1-3)GlcNAc = target: Fuc(b1-3)GlcNAc
# Method in brief: as §1
# Gal(a1-3)Gal = target: Gal(a1-3)Gal
# Method in brief: as §1
# [9] = target: Gal(a1-3)Gal(b1-4)[Fuc(a1-3)]GlcNAc(b1-2)Man(a1-3)[Gal(a1-3)Gal(b1-4)[Fuc(a1-3)]GlcNAc(b1-2)Man(a1-6)]Man(b1-4)GlcNAc(b1-4)GlcNAc
# Method in brief: as §1
# Gal(a1-3)GalNAc = target: Gal(a1-3)GalNAc
# Method in brief: as §1
# [10] = target: Gal(b1-3)Gal(b1-4)GlcNAc(b1-2)Man(a1-3)[Gal(b1-3)Gal(b1-4)GlcNAc(b1-2)Man(a1-6)]Man(b1-4)GlcNAc(b1-4)GlcNAc
# Method in brief: as §1
# [11] = target: Gal(b1-3)GalNAc(a1-3)[Fuc(a1-2)]Gal(b1-4)GlcNAc
# Method in brief: as §1
# Gal(b1-3)GlcNAc = target: Gal(b1-3)GlcNAc
# Method in brief: as §1
# [12] = target: Gal(b1-3)GlcNAc(b1-2)Man(a1-3)[Gal(b1-3)GlcNAc(b1-2)Man(a1-6)]Man(b1-4)GlcNAc(b1-4)GlcNAc
# Method in brief: as §1
# [13] = target: Gal(b1-3)GlcNAc(b1-3)Gal(b1-4)GlcNAc
# Method in brief: as §1
# [14] = target: Gal(b1-4)GlcNAc(b1-2)Man(a1-3)[Gal(b1-4)GlcNAc(b1-2)Man(a1-6)]Man(b1-4)GlcNAc(b1-4)[Fuc(a1-6)]GlcNAc
# Method in brief: as §1
# [15] = target: Gal(b1-4)GlcNAc(b1-2)[Gal(b1-4)GlcNAc(b1-4)]Man(a1-3)[Gal(b1-4)GlcNAc(b1-2)Man(a1-6)]Man(b1-4)GlcNAc(b1-4)GlcNAc
# Method in brief: as §1
# [16] = target: Gal(b1-4)GlcNAc(b1-3)Gal(b1-3)GlcNAc
# Method in brief: as §1
# [17] = target: Gal(b1-4)GlcNAc(b1-3)Gal(b1-4)[Fuc(a1-3)GlcNAc(b1-6)]Gal(b1-4)Glc
# Method in brief: as §1
# [18] = target: Gal(b1-4)GlcNAc(b1-3)[Gal(b1-4)GlcNAc(b1-6)]Gal(b1-4)GlcNAc
# Method in brief: as §1
# [19] = target: Gal(b1-4)GlcNAc(b1-3)[GlcNAc(b1-6)]Gal(b1-4)GlcNAc
# Method in brief: as §1
# [20] = target: Gal3S(b1-3)[Fuc(a1-4)]GlcNAc
# Method in brief: as §1
# Gal3S(b1-4)Glc = target: Gal3S(b1-4)Glc
# Method in brief: as §1
# Gal3S(b1-4)GlcNAc6S = target: Gal3S(b1-4)GlcNAc6S
# Method in brief: as §1
# Gal6S(b1-4)GlcNAc6S = target: Gal6S(b1-4)GlcNAc6S
# Method in brief: as §1
# GalNAc(b1-4)Gal(b1-4)Glc = target: GalNAc(b1-4)Gal(b1-4)Glc
# Method in brief: as §1
# Glc(a1-4)Glc = target: Glc(a1-4)Glc
# Method in brief: as §1
# Glc(a1-6)Glc(a1-6)Glc = target: Glc(a1-6)Glc(a1-6)Glc
# Method in brief: as §1
# [21] = target: GlcNAc(a1-4)Gal(b1-4)GlcNAc(b1-3)Gal(b1-4)GlcNAc
# Method in brief: as §1
# [22] = target: GlcNAc(a1-4)Gal(b1-4)GlcNAc(b1-3)Gal(b1-4)[Fuc(a1-3)]GlcNAc(b1-3)Gal(b1-4)[Fuc(a1-3)]GlcNAc
# Method in brief: as §1
# [23] = target: GlcNAc(b1-2)[GlcNAc(b1-6)]Man(a1-6)[GlcNAc(b1-2)Man(a1-3)]Man(b1-4)GlcNAc(b1-4)GlcNAc
# Method in brief: as §1
# [24] = target: GlcNAc(b1-2)[GlcNAc(b1-6)]Man(a1-6)[GlcNAc(b1-2)Man(a1-3)][GlcNAc(b1-4)]Man(b1-4)GlcNAc(b1-4)GlcNAc
# Method in brief: as §1
# [25] = target: GlcNAc(b1-3)[GlcNAc(b1-4)][GlcNAc(b1-6)]GlcNAc
# Method in brief: as §1
# GlcNAc(b1-4)GlcNAc = target: GlcNAc(b1-4)GlcNAc
# Method in brief: as §1
# [26] = target: Man(a1-3)[Man(a1-6)]Man(b1-4)GlcNAc(b1-4)GlcNAc
# Method in brief: as §1
# [27] = target: Neu5Ac(a2-3)Gal(b1-3)GlcNAc
# Method in brief: as §1
# [28] = target: Neu5Ac(a2-3)Gal(b1-3)[Neu5Ac(a2-6)]GalNAc
# Method in brief: as §1
# [29] = target: Neu5Ac(a2-3)Gal(b1-4)GlcNAc(b1-6)[Gal(b1-3)]GalNAc
# Method in brief: as §1
# [30] = target: Neu5Ac(a2-3)Gal(b1-4)[Fuc(a1-3)]GlcNAc(b1-3)GalNAc
# Method in brief: as §1
# Neu5Ac(a2-3)GalNAc = target: Neu5Ac(a2-3)GalNAc
# Method in brief: as §1
# [31] = target: Neu5Ac(a2-6)Gal(b1-4)GlcNAc(b1-2)Man(a1-3)[Gal(b1-4)GlcNAc(b1-2)Man(a1-6)]Man(b1-4)GlcNAc(b1-4)GlcNAc
# Method in brief: as §1
# [32] = target: Neu5Ac(a2-6)Gal(b1-4)GlcNAc(b1-2)Man(a1-6)Man(b1-4)GlcNAc(b1-4)GlcNAc
# Method in brief: as §1
# [33] = target: Neu5Ac(a2-8)Neu5Ac(a2-3)[GalNAc(b1-4)]Gal(b1-4)Glc
# Method in brief: as §1
# [34] = target: Neu5Ac(a2-8)Neu5Ac(a2-8)Neu5Ac(a2-3)[GalNAc(b1-4)]Gal(b1-4)Glc
# Method in brief: as §1
# [35] = target: Neu5Ac(b2-6)Gal(b1-4)GlcNAc
# Method in brief: as §1
# [36] = target: Neu5Ac9Ac(a2-3)Gal(b1-3)GlcNAc
# Method in brief: as §1
# [37] = target: Neu5Gc(b2-6)Gal(b1-4)GlcNAc
# Method in brief: as §1
binder,measurement,setting,value
"Eosinophil-derived neurotoxin (EDN) (Homo sapiens), P10153 (protein) MVPKLFTSQICLLLLLGLLAVEGSLHVKPPQFTWAQWFETQHINMTSQQCTNAMQVINNYQRRCKNQNTFLLTTFANVVNVCGNPNMTCPSNKTRKNCHHSGSQVPLIHCNLTTPSPQNISNCRYAQTPANMFYIVACDNRDQRRDPPQYPVVPVHLDRII",glycan array binding signal (z-score),[1],0.954
same,glycan array binding signal (z-score),[2],-0.438
same,glycan array binding signal (z-score),[3],-0.092
same,glycan array binding signal (z-score),[4],0.666
same,glycan array binding signal (z-score),[5],-0.523
same,glycan array binding signal (z-score),[6],0.308
same,glycan array binding signal (z-score),[7],0.483
same,glycan array binding signal (z-score),[8],0.272
same,glycan array binding signal (z-score),Fuc(b1-3)GlcNAc,-0.332
same,glycan array binding signal (z-score),Gal(a1-3)Gal,-0.363
same,glycan array binding signal (z-score),[9],0.387
same,glycan array binding signal (z-score),Gal(a1-3)GalNAc,-0.593
same,glycan array binding signal (z-score),[10],0.187
same,glycan array binding signal (z-score),[11],0.269
same,glycan array binding signal (z-score),Gal(b1-3)GlcNAc,-0.339
same,glycan array binding signal (z-score),[12],-0.33
same,glycan array binding signal (z-score),[13],0.648
same,glycan array binding signal (z-score),[14],1.36
same,glycan array binding signal (z-score),[15],-0.461
same,glycan array binding signal (z-score),[16],-0.443
same,glycan array binding signal (z-score),[17],0.142
same,glycan array binding signal (z-score),[18],1.13
same,glycan array binding signal (z-score),[19],1.36
same,glycan array binding signal (z-score),[20],0.104
same,glycan array binding signal (z-score),Gal3S(b1-4)Glc,-0.269
same,glycan array binding signal (z-score),Gal3S(b1-4)GlcNAc6S,-0.506
same,glycan array binding signal (z-score),Gal6S(b1-4)GlcNAc6S,-0.122
same,glycan array binding signal (z-score),GalNAc(b1-4)Gal(b1-4)Glc,-0.211
same,glycan array binding signal (z-score),Glc(a1-4)Glc,-0.482
same,glycan array binding signal (z-score),Glc(a1-6)Glc(a1-6)Glc,0.261
same,glycan array binding signal (z-score),[21],12.5
same,glycan array binding signal (z-score),[22],1.45
same,glycan array binding signal (z-score),[23],-0.199
same,glycan array binding signal (z-score),[24],0.017
same,glycan array binding signal (z-score),[25],0.413
same,glycan array binding signal (z-score),GlcNAc(b1-4)GlcNAc,-0.215
same,glycan array binding signal (z-score),[26],-0.552
same,glycan array binding signal (z-score),[27],-0.205
same,glycan array binding signal (z-score),[28],0.143
same,glycan array binding signal (z-score),[29],1.16
same,glycan array binding signal (z-score),[30],0.955
same,glycan array binding signal (z-score),Neu5Ac(a2-3)GalNAc,0.007
same,glycan array binding signal (z-score),[31],1.86
same,glycan array binding signal (z-score),[32],0.578
same,glycan array binding signal (z-score),[33],1.66
same,glycan array binding signal (z-score),[34],-0.121
same,glycan array binding signal (z-score),[35],0.387
same,glycan array binding signal (z-score),[36],-0.207
same,glycan array binding signal (z-score),[37],0.153
